Hits are enriched below; roughly 5.7% of the tested compounds scored in any of these assays.
GLP1R inv ag: inverse agonists of human GLP-1 receptor; Potency, µM (series often up to 38.3 µM), for inactives: at the top dose activity change, negative = inhibition, usual class: inhibitors; HEK293 GLP-1R CRE-luciferase, luminescence, 24 h; GLP-1R form is constitutively active; P43220; 410,000 tested, 1.6% active; further: potency means the concentration at half of the fitted maximal effect; on the % scale 0 is the no-effect control and ±100 the full control effect; nearly all actives have a fitted effect of over 55% in size
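Cells are plated, allowed 12 hours at 37 deg C, then treated with compounds for 24 hr before luciferase detection reagent is added and luminescence is read after 12 min at room temperature. The HEK293 line carries constitutively active GLP-1R with a cAMP-responsive reporter.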
HEK293 tox: cytotoxicity in counter-screen for GLP-1R inverse agonists. HEK293 cAMP-luciferase reporter cells, luminescence, 24 h. Potency, µM (doses to about 38.3 µM), inactives show top-dose activity change, negative = inhibition, most hits filed as inhibitors. 410,000 tested, 0.13% active. AID 624418;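 further: loss of luciferase light is scored as toxicity; potency means the concentration at half of the fitted maximal effect; on the % scale 0 is the no-effect control and ±100 the full control effect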
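Seeding density was 200 cells/uL; after overnight-length (12 h) culture, 23 nL compounds went on for 24 h at 37 °C. Readout used a luciferase detection reagent, luminescence taken after 12 min at room temperature.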
GLP1R ag: GLP-1 receptor (human) agonism; P43220; HEK293 GLP-1R CRE-luciferase, luminescence, 4-6 h; cells express a hypersensitive GLP-1R form; Potency, µM (top dose mostly 45.6 µM), without a hit: at the highest dose activation, actives largely listed as activators; 380,000 tested, 0.007% active; AID 624172; further: potency means the concentration at half of the fitted maximal effect; % of control where 0% means no effect
ClpP mod: qHTS Assay for Activators of ClpP. Potency, µM (highest dose often 57.5 µM), inactives show at the highest dose activity change, negative = active. 340,000 tested, 1.9% active. purified B. subtilis ClpP, FRET peptide cleavage, 20 min; active means well fitted falling curve with a large enough effect; inconclusive means small, poorly fitted or top-dose-only effect; inactive means no such curve, though single readings can be large or run the other way; further: potency means the concentration at half of the fitted maximal effect; the source files actives as falling curves though it sought activators and does not explain the sign; nearly all actives have a fitted effect of over 65% in size
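FRET quenching reversal measured ClpP activation: 10 microg/mL B. subtilis ClpP at pH 8 with the FRET-FV decapeptide, read at 430 nm after 320 nm excitation. The 20-min minus 0-min signal was scaled between DMSO/no-enzyme wells and ADEP (5.8 microM final).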
DRD3 agonist: activates the human D3 dopamine receptor | 410,000 tested, 0.58% active | max activation, % | AID 652048 | D3R DiscoveRx beta-arrestin cells, luminescence, 90 min | P35462; in the data active means max activation above about 30%; further: 0% is about no effect
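Agonist-mode cell screen: cells plated at 1500/well and incubated overnight at 37 °C, then exposed to library compounds for 90 min at 37 °C. Detection reagent was added for 30–60 min at room temperature, and luminescence was read.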
D3 antag: D3 dopamine receptor (human) antagonism; 360,000 tested, 2.5% active; P35462; max response, negative = inhibition, %; D3R cells, DiscoveRx beta-arrestin luminescence, antagonist mode; active compounds read low; AID 652054; in the data active means max response below about -50%; inconclusive means no clear call, values can overlap the other calls; further: on the % scale 0 is the no-effect control and ±100 the full control effect
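Cells expressing the human receptor were seeded at 1500 cells/well, incubated overnight at 37 degrees C in 5% CO2, then exposed to library compounds with dopamine controls for 90 minutes at 37 degrees C before luminescent detection.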
* hit, by the source's call; u = inconclusive; x = no result shown; ! = repeats disagree; [ ] = another dose, or the depositor's remark. Unless noted, the call rests on the fitted dose curve; in most records, active means well fitted curve in the direction sought with a large enough effect; inconclusive means small, poorly fitted or top-dose-only effect, or another doubt; inactive means no such curve, though single readings can be large; an effect the other way counts as inactive or inconclusive.

SMILES | GLP1R inv ag | HEK293 tox | GLP1R ag | ClpP mod | DRD3 agonist | D3 antag
CCSc1nnc2nc(C)cc(C)n12 | 0% | -17% | -7% | -13% | -4 | -2
Cc1ccccc1OCC(=O)Nc1ccc(-c2nc3cc(Cl)cc(Cl)c3o2)cc1 | 2% | -2% | x | -10% | 7 | x
c1ccc2c(c1)ncn2Cc1nnc2sc(-c3ccc4c(c3)OCO4)nn12 | 55% | -12% | 16% | 28µM* | 2 | 7
CC(C)N=c1scc(-c2cccs2)n1/N=C/c1ccc(O)c(O)c1O | 9% | u | 1% | -2% | 64* | 49
O=C(Nc1ccc2nc(SCC(=O)N3CCCc4ccccc43)sc2c1)c1cccc(Cl)c1 | u | -1% | x | 14µM* | -7 | x
Cc1c(C(=O)NCc2ccccc2Cl)sc2ncnc(N(C)C3CCCCC3)c12 | 15% | 13% | x | u | -7 | x
COc1ccc(Cl)cc1NC(=O)CN(C)CC(=O)Nc1c(C)n(C)n(-c2ccccc2)c1=O | 10µM* | -2% | 0% | -2% | 1 | -7
CCc1ccc(-n2nc(CO)c(C(=O)NCC(c3ccccc3)c3ccccc3)n2)cc1 | 1% | 2% | x | u | 12 | x
COc1ccc(OCc2cccc(C(=O)Nc3cc(C)on3)c2)cc1 | u | -8% | -14% | 1% | -1 | 13
O=C(CSc1nc2[nH]ncc2c(=O)[nH]1)NCc1ccc(F)cc1 | 11% | -2% | -1% | u | 0 | -50*
COc1ccc(CC(=O)Nc2ccc3nc(Nc4cccc(Cl)c4)cc(C)c3c2)cc1 | 7.9µM* | -18% | -11% | 4% | -11 | x
COc1ccc(-n2c(C)c([N+](=O)[O-])c3ccc(O)c(CN(C)C)c32)cc1 | u | -12% | -22% | 22µM* | -13 | 0
COc1ccc(OCC(=O)N2CCN(C(=O)c3ccco3)CC2)cc1 | 0% | 3% | 1% | 1% | -6 | -54*
CCOc1ccc(-c2nnn(CC(=O)c3ccc4c(c3)OCCO4)n2)cc1 | -6% | -19% | 0% | -4% | 37* | 15
Cc1cc(O)c(C(c2ccc(F)cc2)N2CCN(c3ccccc3)CC2)c(=O)n1Cc1ccco1 (centres undefined) | u | 1% | x | 1% | -12 | x
Cc1ccccc1NC(=O)c1sc2nc3c(cc2c1N)CCCC3 | u | -12% | x | u | -4 | x
CN(Cc1ccccc1)C(=O)c1cc2c(s1)-c1ccc(Cl)cc1SC2 | u | -2% | x | 25µM* | 1 | x
COc1ccc(C2(O)CCN(CC(=O)Nc3nc(-c4ccccc4)cs3)CC2)cc1 | 7.1µM* | -18% | -1% | -1% | -12 | 5
CC1CN(CCOCCSc2ccc(Cl)cc2)CC(C)O1 (centres undefined) | -21% | 2% | -6% | -1% | -7 | -64*
C[C@H](CO)N1C[C@H](C)[C@H](CN(C)Cc2cncnc2)Oc2cc(Br)ccc2S1(=O)=O | 21% | 5% | -8% | 2% | -7 | -17
CCc1ccc(CNC(=O)c2ccc3nc(SCc4ccc(F)cc4)n(C)c3c2)cc1 | u | 0% | x | 0% | -7 | x
CNC(=O)Cn1ncc2c3ccccc3n(C)c2c1=O | -2% | 0% | 9% | 4% | 1 | 18
CCCCN(C)C(=O)c1nc2ccccn2c1CNCCCn1ncc2ccccc21 | u | -7% | 12% | -5% | -14 | -77*
CCC(C)Nc1c2c(nc3c(-c4ccccc4)c(C)nn13)CCC2 (centres undefined) | 0% | 5% | 10% | 28µM* | 4 | -18
Cc1cc(N2CCN(c3ccccc3)CC2)nc(-c2ccccc2O)n1 | u | 11% | -7% | u | 0 | 20
SMILES | GLP1R inv ag | HEK293 tox | GLP1R ag | ClpP mod | DRD3 agonist | D3 antag
C[C@@H]1CN([C@@H](C)CO)C(=O)c2cc(Br)cnc2O[C@H]1CN(C)Cc1cccnc1 | -5% | -23% | 9% | 1% | 8 | 23
CN(CCNC(=O)c1ccc(/C=N/O)nc1)Cc1ccccc1 | 0% | 2% | 0% | -2% | -31 | -76*
Cc1cc(C)n(-c2nc(NC(C)(C)C)nc(NC(C)(C)C)n2)n1 | u | u | -1% | 1% | -14 | -62*
COc1ccc(OC)c(NC2=NC3(CCCCC3)N=C(N)N2)c1 | -18% | -14% | -10% | 0% | 0 | -55*
CCN(CC)Cc1cc(Oc2ccc(O)c(CN(CC)CC)c2)ccc1O | -1% | -3% | -8% | -3% | -15 | u
Cc1ccsc1/C=C\C1=NCCCN1C | x | x | 6%[19.8 µM] | x | x | x
CCN=C1S/C(=C\c2cn(C(C)=O)nc2-c2ccccc2)C(=O)N1CC | 7% | -2% | 23% | 2% | 64* | 58
Cc1cccc(C(=O)OCC(=O)NC2CCCCCCC2)c1 | -28% | -4% | -2% | -1% | 5 | u
CCCc1cc(N2CCN(C(=O)c3ccco3)CC2)n2c(nc3ccccc32)c1C#N | u | 466% | -7% | 35µM* | -1 | 20
CCNC(=O)C1(C)CCCN(Cc2ccc(-c3ccccc3)o2)C1 (centres undefined) | 1% | 2% | 8% | 1% | -18 | u
Cn1c(Cc2csc(N)n2)nnc1SCC(=O)NC1CCCCC1 | 7% | -7% | -5% | 0% | 9 | -57*
COc1ccccc1-c1nn(CCC(=O)Nc2cccc(C(C)=O)c2)c2nc(C)cc(C)c12 | -27% | 2% | -1% | -20% | 3 | x
CCOC(=O)C1=C(c2ccccc2)N=c2sc(=Cc3cc(OC)c(OC)c(OC)c3)c(=O)n2C1c1cccs1 (centres undefined) | -7% | 25% | -5% | -1% | -5 | -9
CCCCc1nn2c(=O)cc(COC(=O)c3ccccc3NC(=O)c3ccccc3OC)nc2s1 | 11% | 11% | x | -5% | -1 | x
Cc1ccc(NC(=O)CSc2nc(=O)cc(N)n2-c2ccccc2)cc1 | 1% | 0% | -1% | -1% | -10 | 7

Screening results from PubChem BioAssay.
